Laboratory results taken from PubChem BioAssay AID1159580 (chemical genetic matrix, 2015).
Hit rate of the full screen: of about 5,500 compounds, about 2,000 (36%) were called active. Inconclusive results (about 18%) are left out. Rule as the data show it: active = normalized growth mostly below about 0.91 (no sharp cut-off); inconclusive = no clear call, values can overlap the other calls; inactive = mostly above about 0.92. The list shows a part of the results.

Test: chemical genetic growth profiling, strain panel (AID 1159580);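 also: tested at 20 µM; growth read once vehicle control cultures reached saturation at 30 °C; 1 = growth at the plate median or of vehicle wells; lower values mean less growth of the strain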
Conditions: growth OD

Measured: normalized growth

COc1ccc(CC2c3cc(OC)c(OC)cc3CCN2C)cc1OC (stereo unspecified)
inactive: S. cerevisiae deletion strains, locus YAL013W, strain DEP1, hits give low values 0.984 | S. cerevisiae deletion strains, locus YBR021W, strain FUR4, hits give low values 1.05 | S. cerevisiae deletion strains, locus YBR229C, strain ROT2, hits give low values 0.969 | S. cerevisiae deletion strains, locus YCL029C, strain bik1, hits give low values 0.988 | S. cerevisiae deletion strains, locus YDL035C, strain GPR1, hits give low values 0.997 | S. cerevisiae deletion strains, locus YDL074C, strain BRE1, hits give low values 0.964 | S. cerevisiae deletion strains, locus YDL101C, strain DUN1, hits give low values 0.961 | S. cerevisiae deletion strains, locus YDL134C, strain PPH21, hits give low values 0.981 | S. cerevisiae deletion strains, locus YDL185W, strain tfp1, hits give low values 0.951 | S. cerevisiae deletion strains, locus YDL192W, strain arf1, hits give low values 0.994 | S. cerevisiae deletion strains, locus YDR101C, strain arx1, hits give low values 1.01 | S. cerevisiae deletion strains, locus YDR150W, strain NUM1, hits give low values 0.974 | S. cerevisiae deletion strains, locus YDR162C, strain NBP2, hits give low values 0.941 | S. cerevisiae deletion strains, locus YDR318W, strain mcm21, hits give low values 1.02 | S. cerevisiae deletion strains, locus YDR388W, hits give low values 0.992 | S. cerevisiae deletion strains, locus YDR502C, strain sam2, hits give low values 0.974 | S. cerevisiae deletion strains, locus YEL061C, strain CIN8, hits give low values 0.988 | S. cerevisiae deletion strains, locus YER110C, hits give low values 0.987 | S. cerevisiae deletion strains, locus YER155C, strain BEM2, hits give low values 1 | S. cerevisiae deletion strains, locus YER167W, strain BCK2, hits give low values 0.997 | S. cerevisiae deletion strains, locus YGL078C, strain dbp3, hits give low values 0.976 | S. cerevisiae deletion strains, locus YGL086W, strain mad1, hits give low values 1.01 | S. cerevisiae deletion strains, locus YGL248W, strain PDE1, hits give low values 0.978 | S. cerevisiae deletion strains, locus YGR078C, strain PAC10, hits give low values 0.967 | S. cerevisiae deletion strains, locus YGR135W, strain pre9, hits give low values 0.957 | S. cerevisiae deletion strains, locus YGR229C, strain SMI1, hits give low values 0.997 | S. cerevisiae deletion strains, locus YGR252W, strain gcn5, hits give low values 1.08 | S. cerevisiae deletion strains, locus YHR030C, strain SLT2, hits give low values 1 | S. cerevisiae deletion strains, locus YHR079C, strain IRE1 (second series), hits give low values 0.99 | S. cerevisiae deletion strains, locus YHR094C, strain hxt1, hits give low values 0.988 | S. cerevisiae deletion strains, locus YHR129C, strain ARP1, hits give low values 0.987 | S. cerevisiae deletion strains, locus YHR200W, strain rpn10, hits give low values 0.982 | S. cerevisiae deletion strains, locus YIL066C, strain RNR3, hits give low values 0.971 | S. cerevisiae deletion strains, locus YIL073C, strain SPO22, hits give low values 1.02 | S. cerevisiae deletion strains, locus YIL125W, strain kgd1, hits give low values 0.983 | S. cerevisiae deletion strains, locus YIR030C, strain dcg1, hits give low values 0.979 | S. cerevisiae deletion strains, locus YJL095W, strain BCK1, hits give low values 0.985 | S. cerevisiae deletion strains, locus YJL134W, strain LCB3, hits give low values 0.993 | S. cerevisiae deletion strains, locus YJL168C, strain set2, hits give low values 0.98 | S. cerevisiae deletion strains, locus YJL187C, strain SWE1 (second series), hits give low values 0.959 | S. cerevisiae deletion strains, locus YJR043C, strain POL32, hits give low values 1.03 | S. cerevisiae deletion strains, locus YJR075W, strain HOC1, hits give low values 0.926 | S. cerevisiae deletion strains, locus YKL009W, strain mrt4, hits give low values 0.995 | S. cerevisiae deletion strains, locus YKL068W, hits give low values 0.99 | S. cerevisiae deletion strains, locus YKL085W, strain MDH1 (second series), hits give low values 0.97 | S. cerevisiae deletion strains, locus YKL085W, strain MDH1, hits give low values 0.97 | S. cerevisiae deletion strains, locus YKL190W, strain CNB1, hits give low values 0.978 | S. cerevisiae deletion strains, locus YKR001C, strain vps1, hits give low values 1 | S. cerevisiae deletion strains, locus YLR039C, strain RIC1, hits give low values 0.959 | S. cerevisiae deletion strains, locus YLR058C, strain SHM2, hits give low values 0.973 | S. cerevisiae deletion strains, locus YLR102C, strain apc9, hits give low values 0.978 | S. cerevisiae deletion strains, locus YLR262C, strain YPT6, hits give low values 0.951 | S. cerevisiae deletion strains, locus YLR268W, strain sec22, hits give low values 0.953 | S. cerevisiae deletion strains, locus YLR330W, strain CHS5, hits give low values 0.998 | S. cerevisiae deletion strains, locus YLR342W, strain FKS1 (second series), hits give low values 1.05 | S. cerevisiae deletion strains, locus YLR371W, strain rom2, hits give low values 0.993 | S. cerevisiae deletion strains, locus YLR418C, strain cdc73, hits give low values 0.955 | S. cerevisiae deletion strains, locus YML016C, strain PPZ1, hits give low values 0.988 | S. cerevisiae deletion strains, locus YML032C, strain rad52, hits give low values 1 | S. cerevisiae deletion strains, locus YML124C, strain tub3, hits give low values 0.993 | S. cerevisiae deletion strains, locus YMR078C, strain ctf18, hits give low values 0.989 | S. cerevisiae deletion strains, locus YMR223W, strain ubp8, hits give low values 0.948 | S. cerevisiae deletion strains, locus YMR263W, strain SAP30, hits give low values 0.96 | S. cerevisiae deletion strains, locus YMR307W, strain GAS1, hits give low values 1.1 | S. cerevisiae deletion strains, locus YNL067W, strain RPL9B, hits give low values 0.959 | S. cerevisiae deletion strains, locus YNL128W, strain TEP1, hits give low values 0.945 | S. cerevisiae deletion strains, locus YNL153C, strain GIM3, hits give low values 0.947 | S. cerevisiae deletion strains, locus YNL233W, strain BNI4, hits give low values 0.979 | S. cerevisiae deletion strains, locus YNL250W, strain rad50, hits give low values 0.97 | S. cerevisiae deletion strains, locus YNL271C, strain bni1, hits give low values 0.987 | S. cerevisiae deletion strains, locus YNL298W, strain CLA4, hits give low values 0.978 | S. cerevisiae deletion strains, locus YNL307C, strain MCK1, hits give low values 0.998 | S. cerevisiae deletion strains, locus YNL322C, strain KRE1, hits give low values 0.982 | S. cerevisiae deletion strains, locus YNR052C, strain pop2, hits give low values 0.991 | S. cerevisiae deletion strains, locus YOL006C, strain TOP1, hits give low values 0.936 | S. cerevisiae deletion strains, locus YOL012C, strain htz1 0.876 | S. cerevisiae deletion strains, locus YOL147C, strain pex11, hits give low values 0.991 | S. cerevisiae deletion strains, locus YOR061W, strain CKA2, hits give low values 0.964 | S. cerevisiae deletion strains, locus YOR069W, strain VPS5, hits give low values 0.994 | S. cerevisiae deletion strains, locus YOR136W, strain idh2, hits give low values 0.994 | S. cerevisiae deletion strains, locus YOR144C, strain elg1, hits give low values 0.993 | S. cerevisiae deletion strains, locus YOR184W, strain ser1, hits give low values 1.03 | S. cerevisiae deletion strains, locus YOR316C, strain cot1, hits give low values 0.975 | S. cerevisiae deletion strains, locus YPL055C, strain LGE1, hits give low values 0.935 | S. cerevisiae deletion strains, locus YPL241C, strain CIN2, hits give low values 0.99 | S. cerevisiae deletion strains, locus YPR119W, strain clb2, hits give low values 0.995 | S. cerevisiae deletion strains, locus YPR141C, strain kar3, hits give low values 0.968 | S. cerevisiae deletion strains, locus YPR163C, strain tif3, hits give low values 0.984 | S. cerevisiae deletion strains, locus YPR167C, strain met16, hits give low values 0.979 | S. cerevisiae deletion strains, strain wtn01, hits give low values 0.934 | S. cerevisiae strains, strain wild type, hits give low values 0.987
